Test results taken from PubChem BioAssay (NCATS).
Records with an inconclusive call do not appear. Activity calls are given as the source filed them. Unless noted, calls follow the shape of the dose curve; as a rule, active = well fitted curve in the direction sought with a large enough effect; inconclusive = small, poorly fitted or top-dose-only effect, or another doubt; inactive = no such curve, though single readings can be large; an effect the other way counts as inactive or inconclusive.

Experiments:
[1] = target: Glucocorticoid receptor (Homo sapiens) (UniProt P04150); experiment: qHTS assay for small molecule agonists of glucocorticoid receptor signaling (AID 588532; active = well fitted curve in the direction sought with a large enough effect in the signal ratio, with a control signal flat; the % refers to the signal ratio;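 also: 100% = dexamethasone at 0.1 µM and 0% = DMSO only wells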); conditions: HeLa MMTV-bla, beta-lactamase ratio, agonist, 18 h; stronger effect = higher value; percent of dexamethasone control, DMSO zero
How it was run: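 HeLa GRE-bla reporter cells; 18 h compound exposure at 37 C; 2 h CCF4 loading at room temperature; fluorescence at 460 and 530 nm; EC50 by Hill equation.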

[2] = qHTS assay for small molecule antagonists of peroxisome proliferator-activated receptor delta signaling (AID 588535); conditions: HEK293T PPARd-UAS-bla, beta-lactamase FRET ratio, 18 h; 460 nm channel;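 also: cells co-treated with a PPAR-delta agonist as stimulator during compound exposure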
How it was run: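 Beta-lactamase reporter read-out (405 nm excitation, 460/530 nm emission) after CCF4 loading for 2 hrs at RT. HEK293T PPAR-delta-UAS-bla cells, 2% charcoal/dextran FBS, compounds for 18 hrs at 37 C. Hill fit gave IC50 and efficacy.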

[3] = target: Thyroid hormone receptor beta (Homo sapiens) (UniProt P10828); experiment: qHTS assay for small molecule agonists of thyroid hormone receptor beta signaling (AID 588545; calls by dose curve;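 also: 0% = DMSO only and 100% = 10 nM T3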); conditions: TR-UAS-bla GripTite HEK 293, beta-lactamase ratio, agonist mode, 18 h; series mostly up to 76.7 µM
How it was run: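 TR-UAS-bla GripTite HEK 293 cells (2500/well, medium with 2% charcoal/dextran FBS) were treated in agonist mode for 18 h at 37 C, titrated. Beta-lactamase was read by CCF4 ratio after 2 h; normalized to 10 nM T3 (100%) and DMSO, Hill-fitted for EC50 and efficacy.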

[4] = qHTS assay for small molecule antagonists of retinoid X receptor alpha signaling (AID 588546; active = well fitted inhibition curve with a large enough effect in the signal ratio, with a control signal flat, not every such curve was filed as active; the % refers to the signal ratio;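 also: cells stimulated with 9-cis-retinoic acid as agonist; % is scaled to controls: 0 for no effect and ±100 for the full control effect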); conditions: HEK293T RXRa-UAS-bla, beta-lactamase ratio, antagonist mode; measured here: W530 green channel, cytotoxicity proxy
How it was run: (§1)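 Beta-lactamase reporter inhibition, read as CCF4 fluorescence ratio (ex 405, em 460/530 nm) after 2 h at RT. HEK293T UAS-bla cells, 2500/well, were stimulated with 9-cis-RA at 500 or 100 nM final alongside test compound for 18 h at 37 C.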

[5] = target: Peroxisome proliferator-activated receptor alpha (Homo sapiens) (UniProt Q07869); experiment: qHTS assay for small molecule agonists of the peroxisome proliferator-activated receptor alpha (PPARalpha) signaling pathway (AID 651778); conditions: PathHunter PPARalpha complementation, chemiluminescence, 6 h; max response: stronger effect = higher value; also: % of control where 0% means no effect
How it was run: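 Enzyme-fragment complementation assay in which ligand-bound PPARalpha translocates and forms an active enzyme that generates chemiluminescence. Cells were plated overnight, exposed to compound for 6 hr at 37 C, and then given detection reagent for 60 min at room temperature.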

[6] = qHTS assay for small molecule agonists of the antioxidant response element (ARE) signaling pathway measured by Nrf2-dependant transcriptional activity (AID 720636; active = well fitted curve in the direction sought with a large enough effect in the repeat runs; an effect the other way counts as inactive or inconclusive;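 also: HepG2 cells with an ARE-driven luciferase reporter; % of control where 0% means no effect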); conditions: ARE-luc HepG2, Nrf2 luciferase reporter, 16 h; series mostly up to 92.4 µM
How it was run: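 ONE-Glo luminescence, read 30 min after reagent addition at room temperature, reflected ARE reporter activity in HepG2 cells that had been incubated with compound for 16 hr at 37 C in 1% dialyzed FBS.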

[7] = qHTS assay for small molecule agonists of the antioxidant response element (ARE) signaling pathway measured by Nrf2-dependant transcriptional activity - cell viability counter screen (AID 720653; active = well fitted curve in the direction sought with a large enough effect in the repeat runs; an effect the other way counts as inactive or inconclusive; also: % is scaled to controls: 0 for no effect and ±100 for the full control effect); conditions: ARE-bla HepG2 viability, CellTiter-Glo ATP luminescence, 16 h; max response: stronger effect = lower value
How it was run: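 ARE-bla HepG2 cells treated with compounds for 16 h at 37C; this counter screen measures viability as intracellular ATP by CellTiter-Glo luminescence after 30 min at room temperature.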

[8] = qHTS assay for cell viability of HEK293 cells (AID 743288); conditions: ATP luminescence (CellTiter-Glo), 18 h; max response: stronger effect = lower value; also: % is scaled to controls: 0 for no effect and ±100 for the full control effect; nearly all actives have a fitted effect of over 50% in size
How it was run: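 Quantitative high-throughput screen: compounds were pinned onto parental HEK293 cells (2,000 per well) after a minimum 5 h settling at 37 C, incubated 18 h at 37 C, and intracellular ATP measured by luciferase luminescence.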

[9] = qHTS assay for cell viability of the p53RE-bla HCT-116 cell line (AID 743292); conditions: p53RE-bla HCT-116 viability, ATP luminescence, 16 h; series mostly up to 95 µM; also: % is scaled to controls: 0 for no effect and ±100 for the full control effect; nearly all actives have a fitted effect of over 55% in size
How it was run: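 After plating at 4,000 cells per well and a 5 h rest at 37 C, HCT-116 cells carrying p53RE-bla received test chemicals in DMSO. Sixteen hours later at 37 C, CellTiter-Glo was added and luminescence recorded following 30 min at room temperature.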

[10] = target: Nuclear receptor subfamily 1 group I member 2 (Rattus norvegicus) (UniProt Q9R1A7); experiment: qHTS assay for small molecule activators of the rat pregnane X receptor (rPXR) signaling pathway (AID 651751; call rule not given here; also: 0% is about no effect); conditions: rPXR reporter cells, luciferase (One-Glo), 24 h
[11] = qHTS assay for small molecule activators of the human pregnane X receptor (PXR) signaling pathway (AID 720659; call rule not given here; also: 0% is about no effect); conditions: DPX-2 HepG2 CYP3A4-luciferase, 24 h; series mostly up to 92.3 µM
[12] = target: Peroxisome proliferator-activated receptor gamma (Homo sapiens) (UniProt P37231); experiment: qHTS assay for small molecule agonists of peroxisome proliferator-activated receptor gamma signaling (AID 588536; active = well fitted curve in the direction sought with a large enough effect in the signal ratio, with a control signal flat, not every such curve was filed as active; the % refers to the signal ratio;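 also: 0% = DMSO basal wells and 100% = rosiglitazone at 2 µM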); conditions: HEK293 PPARg-UAS-bla, beta-lactamase ratio, 16 h, percent of rosiglitazone response, DMSO as zero; series mostly up to 76.7 µM
How it was run: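 Using GeneBLAzer HEK293 cells, response was quantified by CCF4 fluorescence and normalized between basal DMSO (0%) and rosiglitazone 2 uM (100%); curves yielded half-maximal stimulation concentration and efficacy.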

[13] = target: Peroxisome proliferator-activated receptor gamma (Homo sapiens) (UniProt P37231); experiment: qHTS assay for small molecule antagonists of peroxisome proliferator-activated receptor gamma signaling (AID 588537; active = well fitted inhibition curve with a large enough effect in the signal ratio, with a control signal flat, not every such curve was filed as active; the % refers to the signal ratio;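 also: reporter cells co-stimulated with 50 nM rosiglitazone agonist during compound treatment; % of control where 0% means no effect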); conditions: HEK293 PPARg-UAS-bla, beta-lactamase ratio, antagonist mode; series mostly up to 76.8 µM
How it was run: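 Read-out: CCF4 fluorescence (ex 405, em 460/530 nm) after 2 h at RT. Cells were HEK293 carrying a UAS-bla reporter and treated 16 h at 37 C with compound plus rosiglitazone (50 nM final). Normalized to rosiglitazone and DMSO.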

[14] = qHTS assay for small molecule agonists of retinoid X receptor alpha signaling (AID 588544; calls by dose curve;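 as to activation: 0% = DMSO basal wells and 100% = reference agonist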); conditions: HEK293T RXRa-UAS-bla, beta-lactamase reporter, 18 h; 530 nm emission
[15] = target: Retinoic acid receptor RXR-alpha (Homo sapiens) (UniProt P19793); experiment: as above; conditions: HEK293T RXRa-UAS-bla, beta-lactamase reporter, 18 h; series mostly up to 76.7 µM
[16] = target: Retinoic acid receptor RXR-alpha (Homo sapiens) (UniProt P19793); experiment: qHTS assay for small molecule antagonists of retinoid X receptor alpha signaling (AID 588546); conditions: HEK293T RXRa-UAS-bla, beta-lactamase ratio, antagonist mode;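 also: cells stimulated with 9-cis-retinoic acid as agonist; % is scaled to controls: 0 for no effect and ±100 for the full control effect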
How it was run: as §1

[17] = qHTS assay for environmental chemicals that activate the Aryl hydrocarbon Receptor (AhR) signaling pathway (AID 651777); conditions: 1A2-DRE human hepatoma cells, luciferase, 24 h; activation: stronger effect = higher value; also: % of control where 0% means no effect; nearly all actives have a fitted effect of over 15% in size
How it was run: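 Following a 24 hr incubation with test chemicals at 37 C and 5% CO2, 1A2-DRE human hepatoma cells received One-Glo reagent; after 30 min at room temperature, luciferase output reflected CYP1A2 induction via AhR.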

[18] = target: Vitamin D3 receptor (Homo sapiens) (UniProt P11473); experiment: qHTS assay for small molecule antagonists of vitamin D receptor signaling (AID 588541; calls by dose curve;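 also: receptor activated by calcitriol during compound treatment; % is scaled to controls: 0 for no effect and ±100 for the full control effect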); conditions: HEK293T VDR-UAS-bla, beta-lactamase ratio, antagonist mode; series mostly up to 76.7 µM
How it was run: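 VDR-UAS-bla HEK293T cells in 2% charcoal-stripped FBS were stimulated with 1-alpha,25-dihydroxyvitamin D3 (3 nM final) plus compound for 16 h at 37 C. The beta-lactamase CCF4 readout was normalized to 50 nM agonist and DMSO, and Hill fits gave IC50.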

[19] = target: Vitamin D3 receptor (Homo sapiens) (UniProt P11473); experiment: qHTS assay for small molecule agonists of vitamin D receptor signaling (AID 588543; calls by dose curve;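 also: 0% = DMSO basal and 100% = reference agonist control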); conditions: HEK293T VDR-UAS-bla, beta-lactamase ratio, 16 h; series mostly up to 76.8 µM
How it was run: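 qHTS in agonist mode: compound titrations stimulate a VDR-driven β-lactamase reporter in HEK293T cells over 16 h at 37 °C. Response normalized to 50 nM 1α,25-dihydroxyvitamin D3 = 100%, DMSO = 0%; Hill fitting gives EC50 and maximal response.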

[20] = qHTS assay for small molecule activators of the p53 signaling pathway (AID 651743; active = well fitted activation curve with a large enough effect in the signal ratio, not every such curve was filed as active; the % refers to the signal ratio; also: % of control where 0% means no effect); conditions: HCT-116 p53RE-bla, beta-lactamase FRET ratio, 16 h; activation: stronger effect = higher value
How it was run: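 Reporter: beta-lactamase driven by p53 response elements, stably integrated in HCT-116 cells. Cells seeded at 4,000/well, 5 h preincubation, compound (DMSO) 16 h at 37 C; B/G FRET substrate 2 h RT; fluorescence intensity read.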

Thyroid hormone receptor beta (Homo sapiens), sequence (P10828 whole entry, looked up): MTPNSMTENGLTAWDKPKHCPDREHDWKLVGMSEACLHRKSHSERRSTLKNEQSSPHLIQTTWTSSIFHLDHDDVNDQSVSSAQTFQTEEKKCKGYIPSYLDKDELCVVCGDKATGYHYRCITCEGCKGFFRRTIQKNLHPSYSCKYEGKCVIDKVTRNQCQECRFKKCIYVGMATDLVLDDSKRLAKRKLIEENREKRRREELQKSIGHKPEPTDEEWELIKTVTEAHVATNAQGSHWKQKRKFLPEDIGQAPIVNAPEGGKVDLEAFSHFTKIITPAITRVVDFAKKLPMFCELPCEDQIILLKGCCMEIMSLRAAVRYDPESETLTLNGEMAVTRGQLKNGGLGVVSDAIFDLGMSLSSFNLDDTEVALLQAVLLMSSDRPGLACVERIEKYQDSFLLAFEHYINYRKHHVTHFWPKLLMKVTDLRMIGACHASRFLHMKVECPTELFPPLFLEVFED
Peroxisome proliferator-activated receptor gamma (Homo sapiens), sequence (P37231 whole entry, looked up): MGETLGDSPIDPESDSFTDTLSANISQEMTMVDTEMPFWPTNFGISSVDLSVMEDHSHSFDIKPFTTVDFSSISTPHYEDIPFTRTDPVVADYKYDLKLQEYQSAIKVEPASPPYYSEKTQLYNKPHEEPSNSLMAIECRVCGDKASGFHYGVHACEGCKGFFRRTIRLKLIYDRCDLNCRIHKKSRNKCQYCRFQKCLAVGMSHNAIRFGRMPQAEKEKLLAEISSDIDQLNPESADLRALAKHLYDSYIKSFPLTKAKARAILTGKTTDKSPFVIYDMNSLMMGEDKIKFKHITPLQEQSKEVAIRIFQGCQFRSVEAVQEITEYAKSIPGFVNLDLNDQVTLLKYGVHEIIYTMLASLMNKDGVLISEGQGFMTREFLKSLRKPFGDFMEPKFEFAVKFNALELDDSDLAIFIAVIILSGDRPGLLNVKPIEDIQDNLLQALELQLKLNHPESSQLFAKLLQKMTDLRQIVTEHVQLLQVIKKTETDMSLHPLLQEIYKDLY
Glucocorticoid receptor (Homo sapiens), sequence (P04150 whole entry, looked up): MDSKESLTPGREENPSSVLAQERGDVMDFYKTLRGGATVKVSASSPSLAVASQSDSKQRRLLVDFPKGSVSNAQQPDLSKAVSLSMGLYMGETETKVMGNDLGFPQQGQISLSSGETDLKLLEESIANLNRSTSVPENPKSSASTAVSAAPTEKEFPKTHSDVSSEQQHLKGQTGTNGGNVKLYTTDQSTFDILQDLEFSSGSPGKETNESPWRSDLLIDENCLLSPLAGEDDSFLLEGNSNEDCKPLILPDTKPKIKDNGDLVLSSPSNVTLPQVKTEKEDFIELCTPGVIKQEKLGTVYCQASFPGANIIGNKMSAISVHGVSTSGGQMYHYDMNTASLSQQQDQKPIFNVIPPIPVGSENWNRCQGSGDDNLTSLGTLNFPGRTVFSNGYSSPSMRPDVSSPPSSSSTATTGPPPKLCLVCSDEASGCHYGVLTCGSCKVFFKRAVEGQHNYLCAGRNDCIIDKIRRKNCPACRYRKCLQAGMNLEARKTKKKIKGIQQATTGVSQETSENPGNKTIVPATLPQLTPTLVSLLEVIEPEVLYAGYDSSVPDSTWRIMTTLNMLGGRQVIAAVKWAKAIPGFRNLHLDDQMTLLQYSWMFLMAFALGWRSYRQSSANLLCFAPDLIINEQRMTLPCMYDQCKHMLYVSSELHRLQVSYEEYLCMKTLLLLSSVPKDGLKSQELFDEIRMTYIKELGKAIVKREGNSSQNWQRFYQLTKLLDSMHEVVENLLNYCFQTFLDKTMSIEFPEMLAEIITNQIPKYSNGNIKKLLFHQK
Nuclear receptor subfamily 1 group I member 2 (Rattus norvegicus), sequence (Q9R1A7 whole entry, looked up): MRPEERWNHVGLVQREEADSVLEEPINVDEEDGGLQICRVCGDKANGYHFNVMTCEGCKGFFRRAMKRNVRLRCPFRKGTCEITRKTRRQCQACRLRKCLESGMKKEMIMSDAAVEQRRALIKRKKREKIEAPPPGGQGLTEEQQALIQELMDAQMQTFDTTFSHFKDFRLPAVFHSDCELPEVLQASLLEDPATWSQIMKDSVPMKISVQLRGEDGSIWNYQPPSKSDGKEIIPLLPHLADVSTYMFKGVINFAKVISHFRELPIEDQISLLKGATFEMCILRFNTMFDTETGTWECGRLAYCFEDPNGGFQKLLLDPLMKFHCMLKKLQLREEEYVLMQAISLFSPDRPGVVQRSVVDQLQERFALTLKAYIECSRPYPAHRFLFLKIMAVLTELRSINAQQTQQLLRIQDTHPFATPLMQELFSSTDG
Vitamin D3 receptor (Homo sapiens), sequence (P11473 whole entry, looked up): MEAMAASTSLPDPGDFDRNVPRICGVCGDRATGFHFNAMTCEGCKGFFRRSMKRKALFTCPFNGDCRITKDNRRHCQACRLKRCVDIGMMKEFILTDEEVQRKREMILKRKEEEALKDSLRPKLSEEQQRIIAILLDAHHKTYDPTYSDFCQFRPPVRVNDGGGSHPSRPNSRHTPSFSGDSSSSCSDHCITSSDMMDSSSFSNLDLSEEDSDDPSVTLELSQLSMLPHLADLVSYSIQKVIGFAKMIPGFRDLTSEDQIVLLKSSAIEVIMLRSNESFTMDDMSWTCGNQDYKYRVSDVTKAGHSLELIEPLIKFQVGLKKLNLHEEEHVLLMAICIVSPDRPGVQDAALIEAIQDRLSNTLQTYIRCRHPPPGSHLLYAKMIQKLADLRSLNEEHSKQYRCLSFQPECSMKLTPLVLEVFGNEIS
Retinoic acid receptor RXR-alpha (Homo sapiens), sequence (P19793 whole entry, looked up): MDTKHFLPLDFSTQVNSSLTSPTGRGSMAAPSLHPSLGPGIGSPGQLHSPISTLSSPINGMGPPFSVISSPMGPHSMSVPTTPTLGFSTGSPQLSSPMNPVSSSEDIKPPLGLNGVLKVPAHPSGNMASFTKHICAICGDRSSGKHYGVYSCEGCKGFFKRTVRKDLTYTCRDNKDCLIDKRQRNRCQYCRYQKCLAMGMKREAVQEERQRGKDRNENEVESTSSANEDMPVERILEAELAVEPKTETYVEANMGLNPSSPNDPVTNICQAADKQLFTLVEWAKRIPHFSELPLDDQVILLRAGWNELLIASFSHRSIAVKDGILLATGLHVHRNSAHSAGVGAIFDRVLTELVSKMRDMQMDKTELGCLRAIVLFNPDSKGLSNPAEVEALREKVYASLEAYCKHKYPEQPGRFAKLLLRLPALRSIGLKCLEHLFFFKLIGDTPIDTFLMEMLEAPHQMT
Peroxisome proliferator-activated receptor alpha (Homo sapiens), sequence (Q07869 whole entry, looked up, the tested form may be a part): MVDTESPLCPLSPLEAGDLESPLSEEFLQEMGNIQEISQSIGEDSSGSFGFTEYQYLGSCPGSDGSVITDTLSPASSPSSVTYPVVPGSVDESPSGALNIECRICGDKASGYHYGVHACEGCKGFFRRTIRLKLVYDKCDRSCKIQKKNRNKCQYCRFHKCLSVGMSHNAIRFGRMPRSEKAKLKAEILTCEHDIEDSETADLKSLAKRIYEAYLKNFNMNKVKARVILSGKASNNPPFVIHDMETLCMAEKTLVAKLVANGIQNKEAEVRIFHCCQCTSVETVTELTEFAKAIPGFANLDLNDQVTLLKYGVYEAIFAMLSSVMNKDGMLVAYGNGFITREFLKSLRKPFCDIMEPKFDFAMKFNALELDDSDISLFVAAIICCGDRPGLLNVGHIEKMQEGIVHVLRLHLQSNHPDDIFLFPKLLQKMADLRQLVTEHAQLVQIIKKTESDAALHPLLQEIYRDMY

COC(=O)CCSCCC(=O)OC
13.2%: max response [2]
inactive: activation [1] 8.88% | Potency [3] | max response [5] -1.49% | Potency [6] | max response [7] 1.34% | max response [8] -5.77% | Potency [9] | max response [10] 0.101% | outcome [11]
-8.85%: max response [4]

NC(=O)Cc1cccc2ccccc12
inactive: activation [1] -1.98% | outcome [12] | Potency [13] | Potency [15] | max response [16] -14.7% | activation [17] 4.55% | max response [5] -0.179% | max response [7] -4.7% | max response [8] -7.9% | Potency [9] | max response [10] -0.261% | outcome [11]
36.8%: max response [2]
0.786%: max response [4]
-2.89%: max response [14]

CCCCCCCC/C=C\CCCCCCCCO
0.0391%: max response [4]
-18.5%: max response [14]
inactive: activation [1] -0.954% | outcome [12] | Potency [13] | Potency [18] | Potency [15] | Potency [3] | max response [16] 6.68% | activation [17] 0.617% | max response [5] 8.71% | Potency [6] | max response [7] -1.08% | max response [8] -11.8% | Potency [9] | max response [10] -0.215%
8.68%: max response [2]

O=C1CCC(C2CCCCC2)CC1
-15.9%: max response [14]
-11.9%: max response [4]
inactive: outcome [12] | Potency [18] | outcome [19] | Potency [15] | Potency [3] | max response [16] -6.4% | activation [20] -4.16% | activation [17] -0.377% | max response [5] -1.16% | Potency [6] | max response [7] -5.5% | max response [8] -5.89% | Potency [9] | max response [10] -0.198% | outcome [11]

CC(C)(C)c1ccc(C(=O)O)cc1
-7.4%: max response [4]
0.0983%: max response [14]
29.8%: max response [2]
inactive: activation [1] -3.04% | outcome [12] | Potency [18] | outcome [19] | Potency [15] | Potency [3] | activation [20] -4.37% | activation [17] 2.5% | max response [5] -0.433% | Potency [6] | max response [8] -3.22% | Potency [9] | max response [10] -0.15% | outcome [11]

C=C(C)C(=O)OCC(CC)(COC(=O)C(=C)C)COC(=O)C(=C)C
-12.4%: max response [14]
9.24%: max response [2]
-6.08%: max response [4]
inactive: activation [1] 3.82% | outcome [12] | Potency [13] | Potency [15] | Potency [3] | max response [16] 13.1% | activation [20] -3.72% | activation [17] -0.628% | max response [5] -3.37% | Potency [6] | max response [7] -12% | max response [8] -15.9% | Potency [9] | max response [10] -1.04% | outcome [11]
